Source: PubChem
Sampled rows, rich in hits. Any-hit rate of the full collection: about 2.6%.
Cruzain inh Det = inhibitors of Trypanosoma cruzi cruzain with detergent; purified cruzain, Z-FR-AMC fluorescence, 0.01% Triton; Potency, µM, for inactives: max response, negative = inhibition, usual class: inhibitors; AID 1478; P25779; actives 0.43% (n = 200,000);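 also: plate controls were neutral wells for no effect and buffer without enzyme for full effect; nearly all actives have a fitted effect of over 40% in size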
Target sequence (P25779 123-467 limits assumed): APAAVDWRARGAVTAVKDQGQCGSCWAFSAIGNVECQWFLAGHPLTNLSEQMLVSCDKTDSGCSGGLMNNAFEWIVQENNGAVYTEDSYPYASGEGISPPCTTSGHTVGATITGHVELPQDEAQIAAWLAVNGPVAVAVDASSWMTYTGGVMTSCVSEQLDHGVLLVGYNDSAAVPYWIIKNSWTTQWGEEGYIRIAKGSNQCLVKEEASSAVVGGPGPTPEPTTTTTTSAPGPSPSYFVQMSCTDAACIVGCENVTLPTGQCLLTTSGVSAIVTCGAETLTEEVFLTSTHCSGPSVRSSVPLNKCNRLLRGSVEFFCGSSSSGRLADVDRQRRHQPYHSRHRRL
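Detergent-containing arm of a paired screen for aggregation-based inhibition: 0.01% Triton X-100 present. Cruzain at 1.5 nM cleaved 2 uM Z-FR-AMC at pH 5.5 with 5 mM DTT; AMC fluorescence gain over 60 s measured activity.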
Cruzain inh noDet = cruzain (T. cruzi) inhibition without detergent; P25779; purified cruzain, Z-FR-AMC fluorescence, no detergent; Potency, µM, without a hit: max response, negative = inhibition, most hits filed as inhibitors; actives 2.3% (n = 200,000);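 also: plate controls were enzyme without inhibitor for no effect and buffer without enzyme for full effect; nearly all actives have a fitted effect of over 40% in size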
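Purified cruzain at 1.5 nM, pre-incubated 15 min with compound at room temperature in 100 mM sodium acetate pH 5.5, 5 mM DTT, 0.00005% Triton X-100. Reaction started with 2 uM Z-FR-AMC; AMC fluorescence increase over 60 s gives rate.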
* marks the source's active call; other numbers are inactive results; ? = inconclusive; ! = not confirmed by another sample. Calls follow the shape of the dose curve; as a rule, active = well fitted curve in the direction sought with a large enough effect; inconclusive = small, poorly fitted or top-dose-only effect, or another doubt; inactive = no such curve, though single readings can be large; an effect the other way counts as inactive or inconclusive. Potency is read from the fitted curve at half-maximal effect.

SMILES | Cruzain inh Det | Cruzain inh noDet
O=C(CCn1nc(-c2ccccc2)ccc1=O)N1CCCC1 | 10.0% | 0.8%
CC1CCC/C(=C(\C#N)c2nc(-c3cc4ccccc4oc3=O)cs2)C1 (stereo unspecified) | -7.2% | -14.8%
Cc1ccc2nc(SCC(=O)Nc3ccc(F)c([N+](=O)[O-])c3)[nH]c2c1 | 14.1µM* | ?
CC1CCCC(C)N1C(=O)Cn1c(SCC(=O)Nc2ccc3c(c2)OCO3)nc2ccccc21 (stereo unspecified) | -4.0% | -5.1%
O=C(CSc1nncn1-c1ccccc1)Nc1cc(Cl)cc(Cl)c1 | -2.0% | 25.1µM*
c1ccc(-c2ncc(CSc3nncn3-c3ccccc3)s2)cc1 | -1.6% | 11.7%
C/C(=N/NC(N)=S)c1ccccc1[N+](=O)[O-] | 15.8µM* | 12.6µM*
Cc1ccc(Cn2nnc3c(=O)n(Cc4ccccc4C)cnc32)cc1 | 3.8% | -4.0%
O=C(CSc1ncc2c(n1)-c1ccc(Cl)cc1N(Cc1ccccc1)S2(=O)=O)Nc1ccc(F)c(F)c1 | 3.0% | -3.0%
Cc1c(Cl)cccc1Nc1sc(C(=O)c2ccccc2)c(N)c1S(=O)(=O)c1ccccc1 | -4.7% | ?
CCCc1nn2c(=O)cc(COc3ccc(/C=C(\C#N)C(=O)Nc4ccc(F)cc4)cc3)nc2s1 | 0.5% | -5.7%
COc1cc(OC)c(NC(=O)Cn2cnc3sc(C)c(S(=O)(=O)N4CCN(C)CC4)c3c2=O)cc1Cl | -0.7% | -4.0%
CCOP(=O)(OCC)c1nc(-c2ccc(C)cc2)oc1NCc1ccccc1 | -10.3% | ?
COc1cccc(CNC(=O)Cc2ccc(-n3c(=O)[nH]c4ccccc4c3=O)cc2)c1 | -2.2% | -6.7%
CC1CCN(CCOc2ccc(Cl)c(Cl)c2)CC1 | -2.3% | -14.9%
CC(=O)c1ccc(OCC(=O)NC2CCS(=O)(=O)C2)cc1 (stereo unspecified) | 1.4% | 1.4%
CC[C@@H]1C(c2ccccc2)=NN(c2ccc(Br)cc2)[C@H]1C(=O)N1CCOC1=O | -0.6% | 25.1µM*
CCOC(=O)c1ccc(S(=O)(=O)n2c(CN3CCCCC3)nc3ccccc32)cc1 | 0.3% | -2.1%
N#Cc1c(-c2ccccc2)cc(-c2ccccc2)nc1SCC(O)CS(=O)(=O)Cc1ccccc1 (stereo unspecified) | -1.7% | 20µM*
CC(C)CC(NC(=O)C(Cc1ccc(OCc2ccccc2)cc1)NC(=O)OC(C)(C)C)C(N)=O (stereo unspecified) | -1.3% | -2.2%
Cc1ccc(-c2csc(NC(=O)C3CCN(S(=O)(=O)c4cccs4)CC3)n2)cc1 | -4.4% | ?
Cc1cccc2cc(COC(=O)C3CCCCC3)c(=O)[nH]c12 | 1.8% | -6.4%
CCN(CC)c1cc(C)c2cc(NC(=O)c3ccc(F)cc3Cl)ccc2n1 | -5.8% | -6.7%
COC(=O)c1c(-c2ccccc2)csc1NC(=O)CSc1ncnc2sc(C)c(C)c12 | -0.7% | 6.31µM*
C#CCSc1nc(-c2ccccc2)cc(-c2ccccc2)c1C#N | -5.8% | -27.5%
SMILES | Cruzain inh Det | Cruzain inh noDet
COc1cc(CNCCSc2nnnn2C)cc(Cl)c1OCc1ccccc1 | -0.1% | 2.0%
Cc1ccc(CNC(=O)C(=O)Nc2c3c(nn2-c2ccccc2)CSC3)cc1 | 0.4% | ?
CC(=O)Oc1oc(-c2ccccc2)nc1/C=N/c1ccccn1 | 14.1µM* | 12.6µM*
CC(C)C(=O)Nc1nnc(SCC(=O)N2c3ccccc3CC2C)s1 (stereo unspecified) | 10µM* | 31.6µM*
CN(C)C(=O)CSc1nnc([C@@H](N)Cc2ccccc2)o1 | 20µM* | 25.1µM*
NS(=O)(=O)c1ccc(CCNc2nc3c(-c4cccc(F)c4)nnn3c3ccccc23)cc1 | 1.5% | 20µM*
O=C(COC(=O)C(Cc1c[nH]c2ccccc12)NC(=O)c1ccc(Br)cc1)c1ccc(Cl)cc1 (stereo unspecified) | -0.8% | ?
COc1cc2nc(N3CCN(C(=O)C4COc5ccccc5O4)CC3)nc(N)c2cc1OC (stereo unspecified) | -14.2% | -8.8%
Cc1nc(C)c(CCNS(=O)(=O)c2ccc(F)cc2)s1 | -7.6% | -8.5%
Cc1ccc(OCC(=O)NC(=S)Nc2ccc3c4c(cccc24)CC3)cc1 | -11.8% | ?
COc1ccc(C2C=C(C34CC5CC(CC(C5)C3)C4)NC(=S)N2)cc1 (stereo unspecified) | -3.3% | 25.1µM*
Cc1cc(Br)ccc1SCC(=O)OCC(=O)NC(C)c1ccccc1 (stereo unspecified) | -6.2% | -3.9%
O=[N+]([O-])c1cccc(-c2nc(-c3cccs3)c(-c3cccs3)[nH]2)c1 | -1.0% | ?
O=C(Nc1cccc(Cl)c1)N(Cc1nc2ccccc2c(=O)[nH]1)Cc1cccs1 | -6.0% | -3.2%
Cc1ccc2c(c1[N+](=O)[O-])C(=O)c1ccccc1C2=O | 5.6% | 1.6%
O=c1c2ccc(Cl)cc2[nH]c(=S)n1CCC1=CCCCC1 | -0.7% | 20µM*
COc1ccc(/C=C(\C#N)C(=O)Nc2cc(S(=O)(=O)N3CCOCC3)ccc2N2CCCC2)cc1 | -17.1% | ?
Cc1ccc(NC(=O)c2ccc(Nc3c([N+](=O)[O-])cc([N+](=O)[O-])cc3[N+](=O)[O-])cc2)cc1 | -7.7% | ?
Cc1ccc(C2=NC3(CCCC3)N=C2SCC(=O)Nc2ccc3c(c2)OCCO3)cc1 | -5.4% | 6.2%
COc1cccc(OC)c1C(=O)Nc1nc2c(s1)CCc1ccccc1-2 | 0.1% | 6.7%
CN(C)c1nc(N2CCOCC2)nc(N(c2ccccc2)c2ccccc2)n1 | -1.3% | ?
Cc1ccc(-c2nnc(Nc3ccc(Br)cc3)c3ccccc23)cc1S(=O)(=O)N1CCN(C)CC1 | -4.9% | -9.2%
O=C(CNc1ccc2ccccc2c1)N/N=C/c1cc2ccccc2nc1Cl | -14.4% | 25.1µM*
O=C(N/N=C\c1ccc(Sc2ccccn2)o1)c1cccc(F)c1 | -10.3% | -0.6%
COc1ccc(Nc2oc(/C=C/c3ccccc3OC)nc2C#N)cc1 | -1.5% | ?
SMILES | Cruzain inh Det | Cruzain inh noDet
COc1cccc(CNC(=O)N2CCc3c(sc4c3CCCC4)C2c2ccc(F)cc2)c1 (stereo unspecified) | -2.2% | 6.31µM*
Cc1ccccc1Cn1c(=O)n(Cc2ccco2)c(=O)c2sc3ccccc3c21 | -12.4% | ?
COc1ccccc1NC(=O)c1ccccc1NC(=O)c1cc(Cl)ccc1NC(=O)c1ccco1 | -4.9% | 15.8µM*
Cc1ccc(NC(=O)Cn2nnc(C(=O)NCc3cccs3)c2N)cc1Cl | -0.6% | 25.1µM*
CCCSc1nnc(NC(=O)Cc2coc3cc(C)ccc23)s1 | -2.0% | ?
O=C(NCc1ccc(Cl)cc1)c1cc2ccc3cccnc3c2[nH]1 | -6.2% | 25.1µM*
Cc1cccc(C(C)C)c1NC(=O)COC(=O)c1cccc(S(=O)(=O)N2CCc3ccccc3C2)c1 | 1.2% | 25.1µM*
COC(=O)c1ccc(C(NC(=O)c2ccccc2)[C@]2(C)C[C@H]2C2CCCCC2)cc1 (stereo partly specified) | 0.9% | -15.4%
Cc1sc(NC(=S)NC(=O)c2ccc(C(C)(C)C)cc2)c(C#N)c1C | 1.3% | 10µM*
CCC(c1nnnn1Cc1cccs1)N1CCN(c2nc3ccccc3s2)CC1 (stereo unspecified) | -2.8% | ?
Cc1ccn2c(Nc3c(C)cccc3C)c(-c3ccc(Cl)s3)nc2c1 | -12.1% | 10µM*
Cc1cccn2c(=O)c3cc(C(=O)NCC4CCCO4)c(=N)n(Cc4cccnc4)c3nc12 (stereo unspecified) | 22.4µM* | ?
FC(F)(F)c1cc(-c2cccs2)nc(-n2cc(Br)cn2)n1 | -4.8% | -9.2%
CCc1nnc(NC(=O)CCC(=O)NC2CCCCC2)s1 | 6.1% | 12.2%
O=C1CC(=C2c3ccccc3-c3ccccc32)C(=O)N1CCCCN1CCN(c2ccccc2)CC1 | -15.7% | 15.8µM*
Cc1cc(OCc2nn[nH]n2)c2c(C)c(Cc3ccccc3)c(=O)oc2c1 | -15.1% | 11.0%
